In PubChem BioAssay AID1508625 (Wald Lab, School of Medicine, Case Western Reserve …, 2021):

Assay: enhancers of NK cell killing of ovarian tumor cells, primary screen, imaging, OVCAR3, primary NK cells, calcein-AM imaging (AID 1508625);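 also: compound given to NK cells 16 h before adding targets at 1.5 to 1 ratio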
Conditions: OVCAR3 lysis by primary NK cells, at 5 µM; z-score: measured here: robust Z-score, single-point normalisation

SMILES | corrected activity, negative = more killing | z-score
CC(C)C(CC(=O)O)NS(=O)(=O)c1ccc(F)cc1 (stereo unspecified) | -3.43% | -0.924
CN1C(=O)c2ccccc2C(C(=O)NCCCN2CCCCCC2)C1c1cccs1 (stereo unspecified) | -5.67% | -1.41
FC(F)(F)c1ccc(Oc2cccc(C(F)(F)F)c2)nc1 | -1.98% | -1.1
Brc1cccc(-c2nnc3sc(CN4CCOCC4)cn23)c1 | -6.12% | -1.74
NC(=O)c1ccccc1NC(=O)c1ccc(-c2cccc(Cl)c2)o1 | -6.51% | -1.94
CCOc1ccc(OCC)c(NC(=O)C2(S(=O)(=O)c3ccc(Cl)cc3)CC2)c1 | -4.65% | -1.32
Cc1cc(OCCCN2CCCCCC2)ccc1[N+](=O)[O-] | 0.702% | 0.391
Cc1cccc(C)c1OCCCCCCN1CCOCC1 | -1.15% | -0.473
Cc1ccccc1-n1nnnc1C(c1ccccc1)N(C)Cc1ccc(Cl)c(Cl)c1 (stereo unspecified) | -1.59% | -0.695
CC(=O)Nc1ccc(S(=O)(=O)NCc2ccc(C(=O)O)cc2)cc1 | -5.84% | -1.58
CCOC(=O)C1=C(N)OC2=C(C(=O)CC(C)(C)C2)C1c1ccc(O)cc1 (stereo unspecified) | -4.12% | -1.28
Cc1cc(-n2c(N)c(C(N)=O)sc2=S)ccc1Cl | -4.14% | -1.1
CCC(C)NC(=O)c1ccc2c(=O)n(CCN(CC)CC)c(=S)[nH]c2c1 (stereo unspecified) | -4.1% | -1.09
Cc1oc(-c2cccc(Br)c2)nc1CN1CCC(C(=O)NCc2ccc(Cl)cc2)CC1 | -6.33% | -1.71
Cc1ccc(OCc2ccc([N+](=O)[O-])cc2)cc1C | -1.29% | -0.719
CCSc1ccc(NC(=O)CC2c3ccccc3Oc3ccccc32)cc1 | -7.71% | -2.39
COc1ccccc1CNC(=O)C(C)Oc1cccc(Cl)c1 (stereo unspecified) | -1.41% | -0.785
COc1ccc(C(=O)Nc2ccc3oc(-c4ccccc4)nc3c2)cc1OC | -2.95% | -1.28
COC(=O)c1ccc(COC(=O)c2ccc([N+](=O)[O-])c(C)c2)cc1 | -0.897% | -0.499
O=C(CCCOc1ccccc1)N1CCN(c2ccccn2)CC1 | -1.33% | -0.738
Cc1[nH]c2ccccc2c(=O)c1CN(C)Cc1ccccc1 | 0.566% | 0.175
O=C(O)c1cc(Cl)ccc1NS(=O)(=O)c1ccc(Cl)cc1 | -1.75% | -0.369

SMILES | corrected activity, negative = more killing | z-score
CCC(Sc1nc(C)cc(C)n1)C(=O)Nc1nnc(C)s1 (stereo unspecified) | -9.03% | -2.8
COCCCNC(=O)c1cc(OC)c(OC)c(OC)c1 | -10.8% | -2.27
Cc1cc(Nc2ncnc3sc4c(c23)CCCC4)ccc1Br | -1.91% | -1.03
CCCc1sc(N2CCN(C(=O)c3ccccc3)CC2)nc1-c1ccccc1 | -5.71% | -1.77
Cc1ccc(C(=O)Oc2cccc(C(=S)N3CCOCC3)c2)cc1 | 1.48% | 0.458
C=CCSc1nc(C)c2cc(C)ccc2n1 | -2.18% | -0.675
O=C(c1cc(-c2ccc3c(c2)OCO3)nc2ccccc12)N1CCN(Cc2ccc3c(c2)OCO3)CC1 | -3.33% | -1.37
Cc1ccc(-n2c(O)c(C=C3C=Nc4ccccc43)sc2=O)cc1 | -3.36% | -1.74
O=C1CC(c2ccc(Cl)cc2)CC2=C1C(c1cccc(F)c1)Nc1ccccc1N2 (stereo unspecified) | -9.53% | -2.95
CCOC(=O)c1c(NC(=O)c2ccccc2F)sc(C(=O)Nc2cccc(Cl)c2)c1C | -1.46% | -0.517
O=C(NN=Cc1cccnc1)c1cc(C2CC2)[nH]n1 | -2.36% | -1.03
O=c1c2cc(N3CCCCC3)ccc2[nH]c(=S)n1Cc1ccccc1 | -6.78% | -1.8
CC(C)c1ccc(NC(=O)c2cc(S(=O)(=O)N3CCN(c4ccccc4)CC3)ccc2F)cc1 | -8.98% | -2.42
Cc1ccc(OCC(=O)Nc2ccc(N3CCOCC3)c(Cl)c2)cc1 | -5.7% | -1.77
Cc1c(C(=O)Nc2cccc([N+](=O)[O-])c2)sc2ncn(CC(=O)N3CCOCC3)c(=O)c12 | -2.14% | -0.779
COc1ccc(OCCCN2CCc3ccccc3C2)cc1 | -4.65% | -2.58
O=C(CC1Sc2ccccc2NC1=O)Nc1ccc2c(c1)OCO2 (stereo unspecified) | -2.14% | -0.818
COc1ccc(-n2c(=S)[nH]c3cc(C(=O)O)ccc3c2=O)c(OC)c1 | -4.6% | -1.46
CCOC(=O)c1cnc(SCc2ccccc2Cl)nc1N | -1.75% | -0.473
CCN(CC)C(=O)CSc1nnc(-c2ccccc2)o1 | -4.29% | -1.86
CCCn1cnc2sc(C(=O)Nc3ccc(Oc4ccc5c(c4)C(=O)N(c4ccc6c(c4)OCO6)C5=O)cc3)c(C)c2c1=O | -4.94% | -1.8
